Hits are enriched below; roughly 31% of the tested compounds scored in any of these assays.
CYP2C9 act = human CYP2C9 activators, primary screen, biochemical, luminescence; recombinant CYP2C9, luciferin-H conversion; hits give high values; factor 1 = untreated enzyme, 0 = blocked; 96,000 compounds, 1.4% hits; activation factor at 5 µM;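 active = activation factor of 2 or more for CYP2C9 at a 5 µM dose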;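 also: 0 = sulfaphenazole-blocked wells and 1 = vehicle-only wells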
Target sequence (P11712 whole entry, looked up): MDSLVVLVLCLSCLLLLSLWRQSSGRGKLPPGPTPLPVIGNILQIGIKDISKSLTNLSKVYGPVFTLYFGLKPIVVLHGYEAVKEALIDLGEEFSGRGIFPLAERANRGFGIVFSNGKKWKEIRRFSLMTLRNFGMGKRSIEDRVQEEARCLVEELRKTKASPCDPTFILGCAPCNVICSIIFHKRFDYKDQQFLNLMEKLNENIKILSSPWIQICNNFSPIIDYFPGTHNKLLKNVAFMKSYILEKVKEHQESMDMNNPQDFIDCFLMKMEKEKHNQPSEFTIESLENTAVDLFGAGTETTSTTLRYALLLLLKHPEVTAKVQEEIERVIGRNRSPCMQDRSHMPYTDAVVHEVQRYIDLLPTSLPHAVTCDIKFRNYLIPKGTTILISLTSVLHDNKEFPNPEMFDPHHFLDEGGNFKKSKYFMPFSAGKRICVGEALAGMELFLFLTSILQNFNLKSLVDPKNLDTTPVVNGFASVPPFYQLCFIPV
PLAP activator = PLAP enzyme activators, biochemical, luminescence, HTS; Alkaline phosphatase, placental type (Homo sapiens), P05187; purified PLAP enzyme, luminescent substrate read-out; hits give high values; activation fold at 20 µM; 96,000 compounds, 1.2% hits; in the data active = activation fold above about 2
CYP2C19 act = human CYP2C19 activators, primary screen, biochemical, luminescence; 96,000 tested, under 10 active; activation factor at 5 µM; recombinant CYP2C19, luciferin-H EGE luminescence; hits give high values; 0 = fully inhibited enzyme, 1 = untreated enzyme; AID 1025, 2008; Cytochrome P450 2C19 (Homo sapiens), P33261;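 active = activation factor of at least 2 at 5 µM in the primary screen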;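 also: 0 = wells with 2.5 mM tranylcypromine and 1 = vehicle-only wells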
CYP2C9 inh = blockers of cytochrome P450 2C9 activity – biochemical, luminescence, ADME assay, primary screen; P11712; CYP2C9 Supersomes, luciferin-H conversion; inhibition, % at 5 µM; 96,000 compounds, 20% hits; AID 777, 2007;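 active = blocking of liver enzyme CYP2C9 beyond about 50% at 5 µM, limit read from the data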
CYP2C19 inhib = blockers of cytochrome P450 2C19 activity – biochemical, luminescence, ADME assay, primary screen; P33261; CYP2C19 Supersomes, luciferin-H EGE luminescence, 30 min; inhibition, % at 5 µM; 96,000 compounds, 21% hits;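 active = CYP2C19 inhibition above a set limit at 5 µM in the primary screen, cut at about 50% in these data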;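 also: plate controls were negative control wells for no effect and 2.5 mM tranylcypromine positive control for full effect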
* = called active by the depositor.

SMILES	CYP2C9 act	PLAP activator	CYP2C19 act	CYP2C9 inh	CYP2C19 inhib
CCN1C(=O)c2cccc3c(S(=O)(=O)Nc4nc(C)cs4)ccc1c23	0.1	1.3	0.8	93*	23
CCOc1ccc(NC(=O)Cn2nnc(-c3ccccc3NC(=O)C3CC3)n2)cc1	0.6	0.9	0.2	36	82*
CC(=O)Nc1ccc(S(=O)(=O)N2CCN(C(C)CCc3ccccc3)CC2)cc1 (configuration not stated)	0.4	1.7	0.5	56*	50
CC1CCN(C(=S)c2ccccc2O)CC1	0.7	1.2	0.1	29	94*
O=C(CN1CCNCC1)Nc1ccccc1Cl	1	0.8	1	0	4
O=C(CC(c1ccccc1)c1ccccc1O)NCCN1CCOCC1 (configuration not stated)	0.5	1.1	0.5	46	54*
COC(=O)c1nn(-c2ccccc2)c(Sc2ccc(C)cc2)c1/C=N/O	0.9	0.9	1	10	0
C=CCOC(=O)/C(=C/c1ccco1)NC(=O)/C=C/c1ccccc1	0.3	1.1	0.2	73*	77*
CCCS(=O)(=O)N1CCN(C(=O)c2ccc(-c3ccccc3)cc2)CC1	0.8	1.5	0.8	19	21
Cc1ccc(S(=O)(=O)N(C)CCCC(=O)NCc2ccc3c(c2)OCO3)cc1	0.2	1	0.2	76*	82*
O=C(Nc1nc(-c2ccco2)cs1)c1ccccc1	0.8	0.9	0.8	15	15
CCn1c(SCc2ccc(C)cc2)nnc1C1CCN(S(=O)(=O)c2ccc(OC)cc2)CC1	1.8	1.3	0.7	-78	32
Cc1ccc(C)c(NC(=S)NC(NC(=O)/C=C/c2ccccc2)C(Cl)(Cl)Cl)c1 (configuration not stated)	0.9	0.9	1.1	10	-13
CCn1c(N)c(C(=O)NCc2ccc3c(c2)OCO3)sc1=S	0.4	0.8	0.5	63*	51*
COC(=O)C1=C(N)OC2=C(C(=O)CC(C)(C)C2)C1c1cccs1 (configuration not stated)	0.2	0.9	0.3	81*	73*
COc1ccc(C(C)C)cc1S(=O)(=O)n1cnc(C)c1	1	1.2	0.9	-1	6
Brc1cccc(OCCOCCn2ccnc2)c1	0	1	0	99*	100*
CSc1nnc(-c2cc3ccccc3cc2O)n1C	0.9	1.1	0.9	12	6
COc1ccccc1C(=O)CSc1n[nH]c(N)n1	3*	1.4	0.9	-203	8
CCc1nnc(NC(=O)Cn2nnc(-c3ccccc3F)n2)s1	0.3	0.9	0.9	66*	11
CC(=O)c1c(COC(=O)c2ccco2)nc2ccccc2[n+]1[O-]	0.4	1	0.4	63*	60*
CSC1=NC2(CCCCC2)C2=C(CCCC2)N1	1	0.8	1.1	-2	-7
c1ccc(N2CCCCC2)c(NC2=NCCC2)c1	0.8	1	0.9	18	6
CCCn1c(/N=C/c2c[nH]c3ccccc23)nc2ccccc21	0.8	1	1	15	4
CC1CN(c2nc(-c3ccc(Br)cc3)nnc2-c2ccccc2)CC(C)N1 (configuration not stated)	0.9	1.3	0.9	12	8
SMILES	CYP2C9 act	PLAP activator	CYP2C19 act	CYP2C9 inh	CYP2C19 inhib
COc1ccc(C(=O)NCc2nnc(SCC(=O)N3CCCCC3)o2)cc1OC	0.8	1	0.7	22	33
C/C=C/c1ccccc1OCc1ccc(C(=O)OC)o1	0.8	0.9	0.7	22	27
Cc1nnc(N2CCN(Cc3ccccc3)CC2)[nH]c1=O	1.1	0.8	1	-7	-1
OC(c1ccc(Cl)cc1)C(O)c1nc2ccccc2[nH]1 (configuration not stated)	1	1	0.2	1	77*
O=C(O)Cn1nnnc1-c1ccc(F)cc1	1	1	1	0	-3
CCOC(=O)N1CCN(C(=O)CSCC(=O)Nc2nc(-c3ccc4c(c3)OCO4)cs2)CC1	0.3	0.9	0.6	73*	42
O=C(CSc1cccc2cccnc12)OCC(=O)c1ccc(Br)cc1	1.8	1	1	-81	-3
COc1ccc2ccccc2c1C(O)c1nccn1C (configuration not stated)	0.6	2*	0.7	41	28
CCn1c(CSc2nc3ccccc3n2C)nc2ccccc21	0.6	0.8	0.1	38	86*
COc1ccc(CNC(=O)C2CC(=O)N(c3ccc(OCC(=O)N4C(C)CCCC4C)cc3)C2)cc1 (configuration not stated)	0.4	1.4	0.7	61*	31
O=C(COc1ccc(Cl)cc1)NCc1nnc(SCC(=O)NCc2ccc3c(c2)OCO3)o1	0.3	0.9	0.5	70*	46
NC1=C(c2ccc(F)cc2)C(=O)CS1	0.7	1.5	0.7	34	26
O=C1N2CCSC2=NC1(NS(=O)(=O)c1ccccc1)C(F)(F)F (configuration not stated)	0.9	0.9	1	10	0
COc1cc(NC(=O)CN2CCN(Cc3ccc4c(c3)OCO4)CC2)cc(OC)c1	0.5	1.5	0.5	47	49
Cc1ccc(CN2CCNC2=O)cc1	0.9	1	1	12	3
CC(=O)C1CCN(Cc2ccccc2)CC1	1	1.1	0.7	1	34
COc1ccc(S(=O)(=O)N(C)CC(=O)N2CCC(C)CC2)cc1Cl	2.5*	1	0.9	-155	7
COCCn1cc(C(=S)N2CCOCC2)c2ccccc21	1.3	1	1.1	-33	-5
CCCn1c(SCC(=O)Nc2nnc(C)s2)nnc1-c1ccoc1C	0.3	1.2	0.6	66*	42
COc1ccc(CNC(=O)C2CC(=O)N(c3ccc(OCC(=O)N4CCCCC4)cc3)C2)cc1 (configuration not stated)	0.5	1.7	0.7	47	32
CC(O)(CS(=O)(=O)Cc1ccccc1)C(=O)Nc1cccc(C(F)(F)F)c1 (configuration not stated)	0.9	0.9	0.6	6	43
CCc1cc(-c2n[nH]c(=S)n2Cc2ccccc2)cs1	0.5	0.9	0.5	46	51*
Cc1ccc(NC(=S)NC(NC(=O)C(C)(C)C)C(Cl)(Cl)Cl)c(C)c1 (configuration not stated)	0.1	1.3	0.6	90*	40
O=C(Cn1c(=O)n(-c2cccc(Cl)c2)c(=O)n1CC(=O)N1CCCCC1)N1CCCCC1	1	1	1	-4	-5
CCOC(=O)C1CCN(C(=S)Nc2cc(OC)c(OC)cc2C(=O)OC)CC1	0.8	1.8	0	18	100*
O=[N+]([O-])c1ccccc1N/N=C\c1ccccc1Cl	0.7	0.5	0.4	33	64*
Cc1ccccc1NC(=O)c1cc(N)ccc1N1CCCCC1	0.1	1.3	0	86*	98*
